From PubChem BioAssay
Calls of active or inactive are those of the source.

What was measured:
[1] = optical density shifts of acrAB sulA E. coli – strain DRC41, OD650, 48 h, E. coli filamentation inducer project, primary screen (AID 1152); conditions: higher = more signal, called active from +8 up or from −8 down;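 note: E. coli MC1000 strain DRC41 lacking acrAB efflux pump and sulA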
[2] = probe aLefty1 binding on compound microarray – biochemical, small-molecule microarray, 635/667 nm fluorescence, primary screen (AID 1153); conditions: higher = more signal;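 note: score merges spot fluorescence with signal-to-noise ratio from the scanned slide images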
[3] = plasmodial surface anion channel blockers, osmotic lysis – cell-based, P. falciparum Indochina, OD700, 1 h, primary screen (AID 1154); conditions: P. falciparum Indochina infected RBC osmotic lysis, higher = more signal, called active from +8 up or from −8 down
[4] = plasmodial surface anion channel blockers, osmotic lysis – cell-based, P. falciparum Indochina, OD700, 2 h, primary screen (AID 1155);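 note: lysis reports solute entry through the parasite surface anion channel PSAC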; conditions: P. falciparum Indochina infected erythrocytes, higher = more signal, called active from +8 up or from −8 down
[5] = changes in parasitized red cell lysis, either direction – P. falciparum Indochina, OD700, 3 h, PSAC antagonist project, primary screen (AID 1156); conditions: P. falciparum-infected erythrocytes, osmotic lysis, higher = more signal, called active from +8 up or from −8 down
[6] = plasmodial surface anion channel blockers, osmotic lysis – cell-based, P. falciparum Indochina, OD700, 18 h, primary screen (AID 1157); conditions: P. falciparum Indochina infected erythrocytes, osmotic lysis OD700, 18 h; higher = more signal, called active from +8 up or from −8 down
[7] = S6 kinase pathway phospho-S6 level changes – cell-based, A549, cytoblot, luminescence, serum-stimulated, primary screen (AID 1158); conditions: 5 h, higher = more signal;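 note: serum-stimulated A549 lung adenocarcinoma cells; signal is phosphorylated S6 detected by cytoblot immunostaining with HRP secondary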
[8] = target: NADPH oxidase 2 (Homo sapiens) (UniProt P04839); assay: compounds shifting NOX2 Amplex Red fluorescence – cell-based, HEK293-NOX2, PMA-stimulated, NOX inhibitor project, primary screen (AID 1159); conditions: 45 min, higher = more signal, called active from +8 up or from −8 down; note: test concentration not given here
Sequence of NADPH oxidase 2 (Homo sapiens) (P04839 whole entry, looked up): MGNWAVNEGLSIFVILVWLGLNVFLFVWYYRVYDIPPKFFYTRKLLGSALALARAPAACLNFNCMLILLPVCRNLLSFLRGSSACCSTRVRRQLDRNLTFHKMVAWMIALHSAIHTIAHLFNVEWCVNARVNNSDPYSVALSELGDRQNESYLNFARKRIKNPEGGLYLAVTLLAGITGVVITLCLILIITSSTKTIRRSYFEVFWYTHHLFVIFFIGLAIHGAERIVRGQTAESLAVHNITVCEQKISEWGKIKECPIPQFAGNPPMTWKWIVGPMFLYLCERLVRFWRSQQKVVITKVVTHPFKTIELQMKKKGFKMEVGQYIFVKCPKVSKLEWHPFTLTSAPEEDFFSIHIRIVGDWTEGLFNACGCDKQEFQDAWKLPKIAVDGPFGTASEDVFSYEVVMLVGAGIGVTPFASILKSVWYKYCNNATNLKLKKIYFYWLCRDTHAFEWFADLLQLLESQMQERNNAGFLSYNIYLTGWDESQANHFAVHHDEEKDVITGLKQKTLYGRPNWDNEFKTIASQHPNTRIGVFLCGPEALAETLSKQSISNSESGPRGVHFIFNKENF

[9] = target: NADPH oxidase 4 (Homo sapiens) (UniProt Q9NPH5); assay: compounds shifting NOX4 Amplex Red fluorescence – cell-based, HEK293-NOX4, tetracycline-induced, NOX inhibitor project, primary screen (AID 1160); conditions: HEK293-NOX4, Amplex Red H2O2 fluorescence, 45 min; higher = more signal, called active from +8 up or from −8 down
Sequence of NADPH oxidase 4 (Homo sapiens) (Q9NPH5 whole entry, looked up): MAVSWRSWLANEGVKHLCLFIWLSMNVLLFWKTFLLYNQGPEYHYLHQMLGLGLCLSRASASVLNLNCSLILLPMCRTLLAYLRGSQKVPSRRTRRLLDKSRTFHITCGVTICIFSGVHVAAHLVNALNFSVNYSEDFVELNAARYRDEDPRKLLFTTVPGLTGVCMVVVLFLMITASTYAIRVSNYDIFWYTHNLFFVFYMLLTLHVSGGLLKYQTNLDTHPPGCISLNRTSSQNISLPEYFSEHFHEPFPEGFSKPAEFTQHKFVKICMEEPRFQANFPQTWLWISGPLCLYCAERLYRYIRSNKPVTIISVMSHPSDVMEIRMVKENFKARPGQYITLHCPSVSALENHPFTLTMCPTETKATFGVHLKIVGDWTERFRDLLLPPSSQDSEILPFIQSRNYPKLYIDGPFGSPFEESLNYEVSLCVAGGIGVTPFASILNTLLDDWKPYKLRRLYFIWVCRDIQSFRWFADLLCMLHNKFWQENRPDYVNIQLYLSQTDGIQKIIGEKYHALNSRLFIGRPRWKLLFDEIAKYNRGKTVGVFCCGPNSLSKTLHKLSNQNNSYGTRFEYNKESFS

[10] = target: NADPH oxidase 5 (Homo sapiens) (UniProt Q96PH1); assay: compounds shifting NOX5 Amplex Red fluorescence – cell-based, HEK293-NOX5, NOX inhibitor project, primary screen (AID 1161); conditions: HEK293-NOX5, ionomycin, 45 min, higher = more signal
Sequence of NADPH oxidase 5 (Homo sapiens) (Q96PH1 whole entry, looked up): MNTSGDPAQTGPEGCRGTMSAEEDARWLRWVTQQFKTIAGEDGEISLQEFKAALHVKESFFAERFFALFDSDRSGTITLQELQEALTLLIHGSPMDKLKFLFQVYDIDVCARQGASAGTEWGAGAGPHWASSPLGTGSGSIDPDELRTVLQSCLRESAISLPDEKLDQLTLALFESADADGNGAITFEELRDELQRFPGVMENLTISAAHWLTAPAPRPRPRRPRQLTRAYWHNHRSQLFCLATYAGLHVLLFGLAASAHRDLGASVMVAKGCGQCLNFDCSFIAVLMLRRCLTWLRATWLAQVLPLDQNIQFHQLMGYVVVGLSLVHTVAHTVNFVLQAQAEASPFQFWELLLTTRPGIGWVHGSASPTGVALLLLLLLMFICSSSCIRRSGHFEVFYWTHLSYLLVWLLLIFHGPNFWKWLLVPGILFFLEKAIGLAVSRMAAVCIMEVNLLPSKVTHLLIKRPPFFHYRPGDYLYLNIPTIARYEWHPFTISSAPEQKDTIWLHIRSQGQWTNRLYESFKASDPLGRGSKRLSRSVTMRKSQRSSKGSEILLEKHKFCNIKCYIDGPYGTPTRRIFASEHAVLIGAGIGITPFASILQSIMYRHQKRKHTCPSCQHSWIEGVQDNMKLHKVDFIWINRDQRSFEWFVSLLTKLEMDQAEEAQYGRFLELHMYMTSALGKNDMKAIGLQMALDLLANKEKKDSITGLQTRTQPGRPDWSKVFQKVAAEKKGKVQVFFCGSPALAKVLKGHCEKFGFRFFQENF

Row | Compound | z-score [1] | composite z-score [2] | z-score [3] | z-score [4] | z-score [5] | z-score [6] | z-score [7] | z-score [8] | z-score [9] | z-score [10]
1 | CCOC(=O)C1=C[C@@H](C(C)(C)C)N(S(=O)(=O)c2ccc(C)cc2)[C@H]1c1ccc(OC)cc1 | -0.0371 (inactive) | 0.235 | 1.44 (inactive) | 1.11 (inactive) | 0.457 (inactive) | 0.71 (inactive) | -0.454 | -1.67 (inactive) | 0.244 (inactive) | 1.65
2 | CC(C)c1ccc(NN2C(C(O)c3ccccc3)C=CC3C(=O)N(c4ccccc4)C(=O)C32)cc1 (stereo not given) | 0.2 (inactive) | 0.395 | 4.51 (inactive) | 1.97 (inactive) | 0.506 (inactive) | 1.42 (inactive) | -0.396 | -0.365 (inactive) | -2.49 (inactive) | -2.48
3 | O=C(NC1CC1)[C@@H]1c2ccccc2C(=O)N(C2CCCCC2)[C@H]1c1ccc(CO)cc1 | 0.1 (inactive) | -0.28 | 1.4 (inactive) | 0.295 (inactive) | 0.973 (inactive) | 0.0604 (inactive) | -0.0513 | 0.382 (inactive) | 0.589 (inactive) | 0.536
4 | CC(=O)NCCCC[C@@H]1NC(=O)[C@H]2C[C@@H](C(=O)O)[C@@H](c3cccc(OCCO)c3)N2C1=O | -0.442 (inactive) | 0.189 | 1.15 (inactive) | 0.821 (inactive) | -1.42 (inactive) | 0.253 (inactive) | 0.435 | 0.956 (inactive) | 0.197 (inactive) | -0.0358
5 | CCc1cccc(NC(=O)O[C@H]2[C@H](OC(=O)Nc3ccccc3-c3ccccc3)[C@H](OC(=O)Nc3ccccc3-c3ccccc3)[C@@H](OC)O[C@@H]2CO)c1 | -1.98 (inactive) | 0.0442 | 3.88 (inactive) | 1.84 (inactive) | 0.17 (inactive) | 1.77 (inactive) | 0.371 | -3.06 (inactive) | -0.477 (inactive) | -1.01
6 | O=C1NC(=O)C2C1C=CC(C(O)C1CCCCC1)N2Nc1ccccn1 (stereo not given) | -1.72 (inactive) | -0.0779 | 0.188 (inactive) | 0.567 (inactive) | -0.489 (inactive) | 0.433 (inactive) | -0.621 | -1.2 (inactive) | -3.29 (inactive) | -2.69
7 | O=C1O[C@H](c2ccccc2)[C@H](c2ccccc2)N2[C@H]1[C@@H](C(=O)N1CCN(c3ncccn3)CC1)[C@]1(C(=O)Nc3ccc(C#CC4(O)CCCCCC4)cc31)[C@H]2c1ccc(O)cc1 | 2.51 (inactive) | 0.0903 | 0.36 (inactive) | 0.88 (inactive) | 1.09 (inactive) | 0.566 (inactive) | 1.37 | 1.24 (inactive) | 0.663 (inactive) | 1.22
8 | [N-]=[N+]=NCc1ccccc1[C@H]1OC(c2ccc(OCCCO)cc2)=N[C@@]1(Cc1ccccc1N=[N+]=[N-])C(N)=O | -0.0584 (inactive) | 0.439 | 22.9 (active) | 3.47 (inactive) | 1.46 (inactive) | 0.79 (inactive) | 0.362 | -4.46 (inactive) | -0.74 (inactive) | -2.11
9 | C[C@]1(C(=O)NC2CC2)c2ccccc2C(=O)N(Cc2cc(F)cc(C(F)(F)F)c2)[C@H]1c1ccc(CO)cc1 | 0.256 (inactive) | -0.351 | 3.02 (inactive) | 0.334 (inactive) | 0.678 (inactive) | 0.597 (inactive) | 0.0446 | -0.0377 (inactive) | -0.978 (inactive) | -1.46
10 | C=C1C(=O)C=C2CN(C(=O)c3ccccc3)[C@@](Cc3ccc(F)cc3)(C(=O)OC)[C@@H]12 | -2.05 (inactive) | 0.676 | -0.0775 (inactive) | -1.39 (inactive) | -1.69 (inactive) | -1.83 (inactive) | -1.06 | -3.94 (inactive) | -4.76 (inactive) | -3.73
11 | [N-]=[N+]=Nc1ccccc1C[C@]1(C(=O)N2CCCCC2)N=C(c2ccc(OCCCO)cc2)O[C@H]1c1ccccc1 | 0.699 (inactive) | 0.179 | 18 (active) | 4.52 (inactive) | 3.48 (inactive) | 1.87 (inactive) | -0.0985 | -1.76 (inactive) | -0.593 (inactive) | -1.68
12 | COCCOC(=O)N1C(=O)[C@@]2(c3ccccc31)[C@H](C(=O)Nc1nc3ccccc3s1)[C@H]1C(=O)O[C@H](c3ccccc3)[C@H](c3ccccc3)N1[C@@H]2c1ccccc1OCCO | 0.253 (inactive) | 0.941 | 4.98 (inactive) | 2.57 (inactive) | 0.0618 (inactive) | 1.95 (inactive) | -0.0149 | 1.91 (inactive) | -0.601 (inactive) | 1.17
13 | COC(=O)C(CC#Cc1ccc2c(c1)[C@]1(C(=O)N2)[C@H](C(=O)NC[C@H](O)c2ccccc2)[C@H]2C(=O)O[C@H](c3ccccc3)[C@H](c3ccccc3)N2[C@@H]1c1ccc(O)cc1)C(=O)OC | -1.21 (inactive) | -0.445 | 1.44 (inactive) | 0.21 (inactive) | -0.506 (inactive) | -0.0801 (inactive) | -0.0784 | 1.4 (inactive) | 0.691 (inactive) | 1.33
14 | O=C(N1CCOCC1)[C@]1(CCS(=O)(=O)c2ccccc2)N=C(c2ccc(OCCCO)cc2)O[C@@H]1c1ccccc1 | 0.427 (inactive) | 0.441 | 27.2 (active) | 20 (active) | 3.43 (inactive) | 2.61 (inactive) | 0.0315 | 0.348 (inactive) | 1.72 (inactive) | 1.16
15 | CC(C)N1C(=O)[C@@]2(Cc3ccccc31)c1ccccc1C(=O)N(Cc1ccccc1C(F)(F)F)[C@H]2c1ccc(CO)cc1 | -0.49 (inactive) | -0.853 | 0.382 (inactive) | 0.596 (inactive) | 0.238 (inactive) | 0.501 (inactive) | -0.0346 | 0.449 (inactive) | -1.18 (inactive) | 0.56
16 | C=CC[C@H](O)c1ccc(O)c(F)c1 | -0.421 (inactive) | -0.555 | 0.307 (inactive) | 0.131 (inactive) | -0.304 (inactive) | 0.255 (inactive) | -0.165 | -1.32 (inactive) | -0.305 (inactive) | 0.113
17 | CC(C)C[C@@H]1NC(=O)[C@H]2C[C@@H](C(=O)O)[C@@H](c3cccc(OCCO)c3)N2C1=O | 0.441 (inactive) | 0.0794 | 6.12 (inactive) | 1.34 (inactive) | -2.36 (inactive) | 0.595 (inactive) | 0.793 | -0.911 (inactive) | -0.69 (inactive) | -0.0644
18 | COC(=O)[C@@]1(Cc2ccccc2)[C@H]2c3cc(C(=O)N(C)C)n(Cc4nc5ccccc5[nH]4)c3C[C@H]2CN1C(=O)c1ccccc1 | 0.989 (inactive) | 0.0063 | 4.51 (inactive) | -0.2 (inactive) | 0.57 (inactive) | -0.949 (inactive) | 0.965 | -0.273 (inactive) | 0.839 (inactive) | -0.155
19 | CCCCCN1CC=CC23O[C@@H]4/C=C\CCCOC(=O)C4[C@H]2C(=O)N(CCO)[C@@H]3C1=O (stereo not given in full) | 3.1 (inactive) | -0.103 | 0.592 (inactive) | 0.177 (inactive) | -0.608 (inactive) | -0.776 (inactive) | 1.48 | 0.88 (inactive) | 0.261 (inactive) | 2.19
20 | COc1ccc(C(=O)Nc2ccc(CN3C(=O)[C@]4(O[C@H](CC(=O)N(CCO)Cc5ccccc5)[C@@H]([Si](C)(C)c5ccc(OC)cc5)[C@@H]4C)c4ccccc43)cc2)cc1 | 0.863 (inactive) | -0.142 | 4.94 (inactive) | 1.89 (inactive) | 0.439 (inactive) | 1.02 (inactive) | 0.383 | 0.658 (inactive) | 0.801 (inactive) | 3.23
21 | CCOC(=O)C1=CCC(c2cccn2C(=O)OC(C)(C)C)N(S(=O)(=O)c2ccc(C)cc2)C1 (stereo not given) | -0.258 (inactive) | 0.245 | 7.3 (inactive) | 1.26 (inactive) | 0.312 (inactive) | 0.486 (inactive) | -0.0414 | -0.035 (inactive) | 0.754 (inactive) | 0.499
22 | CCCC[C@@H](O)C1=C(C)Cn2c(=O)n(-c3ccccc3)c(=O)n2[C@H]1CO | 3.02 (inactive) | -0.414 | -0.262 (inactive) | -0.957 (inactive) | -0.0398 (inactive) | -2.37 (inactive) | 0.916 | -0.943 (inactive) | 0.216 (inactive) | 0.616
23 | C=C(COC)C(=O)CC[C@H](OC(C)=O)c1ccccc1OCCO | 0.618 (inactive) | -0.176 | 1.91 (inactive) | -0.291 (inactive) | 0.537 (inactive) | -1.49 (inactive) | 1.2 | -1.57 (inactive) | 0.456 (inactive) | -1.41
24 | COC(=O)[C@@]1(Cc2ccc(OC)cc2)[C@@H]2[C@@H](CC(=O)[C@H]2CC(=O)C(=O)N(C)C)CN1C(=O)c1ccccc1 | -0.715 (inactive) | 2.12 | 2.94 (inactive) | 1.08 (inactive) | 0.63 (inactive) | 1.45 (inactive) | 0.58 | 0.337 (inactive) | 0.898 (inactive) | 0.427
